Giardia kill – kills Giardia lamblia; Giardia lamblia trophozoite viability; activity change, % at 7.66 µM, hits read low; actives 0.15% (n = 340,000); in the data active means activity change below about -80%; inconclusive means between about -30% and that limit;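 further: parasites exposed to compound for two days anaerobically before the ATP read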
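Media and compound were dispensed first, then trophozoites at 100 cells/well; plates sat 48 hrs at 37 deg C without oxygen before ATP luminescence reagent was added and read after 15-30 min at room temperature.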
p53 reactivator – mutant p53 re-activation in reporter cells. H1299 p53-A138V BP100-luciferase reporter, luminescence, 24 h. Potency, µM (titrated, usually from 92.2 µM), most hits filed as activators. actives 0.063% (n = 320,000). AID 504706; further: nearly all actives have a fitted effect of over 45% in size
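p53-null H1299 cells stably carrying temperature-sensitive p53-A138V and a BP100-luciferase reporter were pinned with compounds (4-point, 1:5 series) and held 24 hrs at 37 deg C. Luminescence was read 10 min after detection reagent.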
RORgamma inh – inhibitors of mouse ROR gamma transcriptional activity; P51450; Drosophila S2 Gal4-RORgamma UAS-luciferase reporter, 20 h; actives 5.4% (n = 310,000); Potency, µM (top dose mostly 53.6 µM), actives largely listed as inhibitors; further: nearly all actives have a fitted effect of over 60% in size
Target sequence (P51450 whole entry, looked up, the tested form may be a part): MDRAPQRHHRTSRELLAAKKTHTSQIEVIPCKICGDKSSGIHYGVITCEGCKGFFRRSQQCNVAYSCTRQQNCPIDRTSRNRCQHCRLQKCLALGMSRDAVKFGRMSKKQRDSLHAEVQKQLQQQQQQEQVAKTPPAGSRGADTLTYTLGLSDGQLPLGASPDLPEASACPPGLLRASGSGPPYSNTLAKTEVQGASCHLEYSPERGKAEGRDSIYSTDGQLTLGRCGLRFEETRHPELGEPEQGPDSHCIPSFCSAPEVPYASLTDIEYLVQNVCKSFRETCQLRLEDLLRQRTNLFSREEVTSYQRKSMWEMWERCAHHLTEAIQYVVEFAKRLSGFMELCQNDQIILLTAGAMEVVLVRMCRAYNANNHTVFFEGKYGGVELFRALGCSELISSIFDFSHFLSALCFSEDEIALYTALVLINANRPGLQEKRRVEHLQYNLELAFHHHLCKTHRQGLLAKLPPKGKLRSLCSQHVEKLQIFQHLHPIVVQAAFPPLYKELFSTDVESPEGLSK
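ROR gamma transcriptional activity was tracked as Gal4-UAS luciferase output in stably transfected Drosophila Schneider cells, with compound added 1 hr before 700 uM copper sulfate induction and a 20 hr ambient-temperature incubation.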
BRCA1 expr up – increases BRCA1 expression; Potency, µM (top dose mostly 46.1 µM), usual class: activators; actives 1.1% (n = 380,000); AID 624202; MCF7-BRCA1-FFLuc reporter, luminescence, 48 h; response scale: scaled: vehicle 0%, 10 µM genistein 100%; further: nearly all actives have a fitted effect of over 80% in size
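Activators of BRCA1 expression were detected as increased firefly luciferase luminescence in engineered MCF7 cells after 48 h compound incubation. Signals were scaled to genistein 10 microM as full activation.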
VP16 counter – inhibits Gal4-VP16 luciferase reporter, ROR gamma counter-screen; Drosophila S2 Gal4-VP16 UAS-luciferase, luminescence, 20 h; Potency, µM (top dose mostly 53.6 µM), actives largely listed as inhibitors; actives 3.5% (n = 310,000);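 further: Gal4-VP16 expression switched on by copper sulfate through the metallothionein promoter; nearly all actives have a fitted effect of over 50% in size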
ELG1 DNA repair – ELG1-dependent DNA repair inhibition; HEK293T ELG1-luciferase reporter, luminescence, 16 h; DNA damage induced by 5-fluorouridine; Potency, µM (doses to about 46.1 µM), hits mostly inhibitors; actives 2.3% (n = 330,000); further: nearly all actives have a fitted effect of over 55% in size
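Reporter activity after DNA damage by 5-fluorouridine is monitored. Compound-treated cells incubate 16 hr at 37 °C, then ONE-Glo is added for 30 min before luminescence reading.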
Large screens that a line does not name were inactive. This is a sample that favours compounds with a hit; in the whole collection about 7.6% have one here. Unless noted, the call rests on the fitted dose curve; in most records, active means well fitted curve in the direction sought with a large enough effect; inconclusive means small, poorly fitted or top-dose-only effect, or another doubt; inactive means no such curve, though single readings can be large; an effect the other way counts as inactive or inconclusive.

Cc1noc(NS(=O)(=O)c2ccc(NC(=O)c3ccc(Br)o3)cc2)c1C	none
C/C(=N\Nc1nc2c(s1)CCCC2)c1ccc(Cl)cc1	RORgamma inh 1.3µM, VP16 counter 11µM, ELG1 DNA repair inconclusive
CCCOC(=O)N1CCN(/[N+]([O-])=N/Oc2ccc([N+](=O)[O-])cc2[N+](=O)[O-])CC1	RORgamma inh inconclusive, VP16 counter inconclusive (no result: p53 reactivator, BRCA1 expr up, ELG1 DNA repair)
Cc1ccc(CNC(=O)CCn2c(=O)oc3ccccc32)cc1	none
CC1CCN(S(=O)(=O)c2cc(C(=O)N3CCN(c4ncccn4)CC3)ccc2Br)CC1	VP16 counter 7.1µM, ELG1 DNA repair 18µM
COc1ccc2sc3ccccc3c(=O)c2c1	BRCA1 expr up 5.62µM, ELG1 DNA repair inconclusive
CCOc1cc(CNc2ccc(O)cc2)ccc1OCc1ccc(Cl)cc1Cl	RORgamma inh 16µM, VP16 counter inconclusive, ELG1 DNA repair inconclusive
CCCCCCn1c(CN2CCN(C(=O)c3ccco3)CC2)nc2c1c(=O)n(C)c(=O)n2C	RORgamma inh inconclusive, ELG1 DNA repair 13µM
CCOc1ccc(NC(=O)Nc2ccc3snnc3c2)cc1	none (no result: Giardia kill, p53 reactivator, RORgamma inh, VP16 counter, ELG1 DNA repair)
Cc1ccc(S(=O)(=O)/N=C2/C=C(C3C(=O)CC(C)(C)CC3=O)C(=O)c3ccccc32)cc1	p53 reactivator inconclusive, RORgamma inh 11µM, VP16 counter inconclusive, ELG1 DNA repair inconclusive
O=C(CCl)N(c1ccccc1)C1CCCCC1	RORgamma inh 0.708µM, VP16 counter 3.55µM, ELG1 DNA repair 16.4µM
Fc1cccc(Cl)c1C1Nc2cccc3cccc(c23)N1	none (no result: p53 reactivator, RORgamma inh, VP16 counter)
Cc1ccc(C(=O)COC(=O)C2C3C=CC(C3)C2C(=O)OCC(=O)c2ccc(C)c(C)c2)cc1C (configuration not stated)	RORgamma inh inconclusive, ELG1 DNA repair 13µM
O=C(Nc1ccc(SC(F)F)cc1)C1CC(=O)N(Cc2ccccc2)C1 (configuration not stated)	RORgamma inh inconclusive
CCCc1ccc2oc(C(=O)N(C)Cc3cnccn3)c(C)c2c1	none
O=c1c2sc3ccccc3c2n(Cc2ccc(F)cc2Cl)c(=O)n1Cc1ccccc1	none (no result: Giardia kill, p53 reactivator, RORgamma inh, VP16 counter, ELG1 DNA repair)
Cc1ccccc1C(=O)NC(=S)NCCc1ccccc1	p53 reactivator inconclusive, RORgamma inh 7.9µM, VP16 counter inconclusive
COc1cc(Cl)c(S(=O)(=O)NCc2cccnc2)cc1Cl	none
Cc1ccc2nc(-c3ccc(O)cc3)oc2c1	Giardia kill inconclusive, RORgamma inh 2.5µM, VP16 counter 7.1µM, ELG1 DNA repair inconclusive (no result: p53 reactivator)
COc1cc2c(NC3CCN(C)CC3)nc(N3CCCN(C)CC3)nc2cc1OCCCN1CCCC1	none (no result: Giardia kill, p53 reactivator, RORgamma inh, VP16 counter, ELG1 DNA repair)
CN(CC(=O)Nc1ccc(Cl)c(C(F)(F)F)c1)C(=O)CCCc1nc2ccccc2c(=O)[nH]1	ELG1 DNA repair 11.2µM (no result: RORgamma inh, VP16 counter)
Cc1ccc(NC(=O)CN2CCCCCC2)cc1[N+](=O)[O-]	BRCA1 expr up inconclusive, ELG1 DNA repair inconclusive
CC1Cc2ccccc2N1C(=O)Cn1nnc(-c2ccccc2NC(=O)C2CCC2)n1 (configuration not stated)	ELG1 DNA repair 23µM
COc1ccc(NC(=O)c2c(Nc3ccccc3)sc(C(=O)c3ccc(F)cc3)c2N)cc1	VP16 counter 12.6µM, ELG1 DNA repair inconclusive
Cc1cc(C)c(C#N)c(SCC(=O)c2cccs2)n1	ELG1 DNA repair inconclusive
CCOC(=O)c1ccc(NC(=O)COc2cccc3c(=O)n(C)ccc23)cc1	none (no result: Giardia kill, p53 reactivator, RORgamma inh, VP16 counter, ELG1 DNA repair)
Cc1cccc(C2c3[nH]c4ccccc4c3CCN2C(=O)c2cc(CC(C)C)[nH]c(=O)n2)n1 (configuration not stated)	RORgamma inh 12.6µM, VP16 counter inconclusive
CCOC(=O)C1CCCN(C(c2ccccn2)c2c(C)[nH]c3ccccc23)C1 (configuration not stated)	RORgamma inh 13µM
CC(=O)c1ccc(-n2nnnc2SCC(=O)NC2CCCCC2)cc1	ELG1 DNA repair inconclusive
CCn1cc(/C=N/NC(=O)c2ccc3c(c2)OCO3)c(C)n1	none
CCOC(=O)c1cnc2ccc(C)cc2c1Sc1ccc(F)cc1	p53 reactivator inconclusive, RORgamma inh inconclusive, VP16 counter 28µM
CNC(=S)NNC(=O)CNc1ccc(C)c(Cl)c1	RORgamma inh 5.62µM, VP16 counter 12.6µM
O=C1CN(C(=O)c2ccc(Br)o2)C(c2ccccc2)c2cc(Cl)ccc2N1 (configuration not stated)	ELG1 DNA repair 21µM
COc1ccc(-c2c[n+]3c(n2-c2ccccc2)CCCCC3)cc1	RORgamma inh inconclusive, VP16 counter inconclusive, ELG1 DNA repair inconclusive
Cc1cccn2cc(CCNC(=O)c3ccc(Br)o3)nc12	RORgamma inh inconclusive
CC1CC(=O)N(CC(=O)Nc2ccc3c(c2)OCCO3)c2ccccc2S1 (configuration not stated)	none
COc1ccc(C(=O)NC(=S)N2CCOCC2)cc1OC	RORgamma inh 11.2µM, VP16 counter inconclusive
C[C@H]1CCCC(=O)CCC/C=C/c2c(O)cc(O)cc2C(=O)O1	VP16 counter inconclusive (no result: Giardia kill, p53 reactivator, BRCA1 expr up, ELG1 DNA repair)
CCNc1nc(C#N)nc(N2CCCCC2)n1	none (no result: p53 reactivator, RORgamma inh, VP16 counter, ELG1 DNA repair)
COC(=O)C1CCN(S(=O)(=O)Cc2ccccc2)CC1	Giardia kill inconclusive
CCn1c(-c2cc(-c3ccccc3)sc2N)n[nH]c1=S	RORgamma inh 4µM, VP16 counter 13µM, ELG1 DNA repair inconclusive
COCc1cc(C)nc(OCC(=O)N/N=C/c2ccccc2O)c1C#N	RORgamma inh 15.8µM, ELG1 DNA repair inconclusive
O=C(NCC(c1cccnc1)N1CCN(c2ccc(F)cc2)CC1)OCc1ccccc1 (configuration not stated)	RORgamma inh 12.6µM, VP16 counter inconclusive, ELG1 DNA repair inconclusive
Cc1nc2c3ccccc3nc(SCC(=O)c3ccc(Cl)cc3)n2n1	RORgamma inh inconclusive, VP16 counter inconclusive
CCCC1=NN(C(=O)CCc2ccccc2O)C(O)(C(F)(F)F)C1 (configuration not stated)	RORgamma inh inconclusive, VP16 counter inconclusive
Cc1cc2ccccn2c1C(=O)c1ccc(Cl)cc1	RORgamma inh inconclusive, VP16 counter 16µM, ELG1 DNA repair inconclusive
C/C(=N\Nc1ncc(Cl)cc1Cl)c1ccc2c(c1)OCO2	RORgamma inh 7.1µM, BRCA1 expr up 5.6µM, VP16 counter inconclusive, ELG1 DNA repair inconclusive
Cc1ccccc1/C=N/N1C(=O)CSC1=S	none
c1nc(NCc2ccc3c(c2)OCO3)c2cc(-c3ccoc3)ccc2n1	ELG1 DNA repair 1.6µM (no result: RORgamma inh, VP16 counter)
COc1ccc(Br)cc1/C=N/N1C(=O)CSC1=S	RORgamma inh 14µM
CC(C)(C)C(=O)Nc1ccc(-c2cn3ccsc3n2)cc1	Giardia kill -97, RORgamma inh 4.5µM, VP16 counter 4.5µM, ELG1 DNA repair inconclusive
CCS(=O)(=O)c1ncc(Cl)c(C(=O)Nc2ccccc2OC)n1	RORgamma inh inconclusive, VP16 counter 1.41µM
Cc1ccc2sc(NNC(=O)C3COc4ccccc4O3)nc2c1C (configuration not stated)	RORgamma inh 2µM, VP16 counter 8.9µM
